The source made the active and inactive calls. The calls were made as follows: active = hit-call score of the fitted dose curve at least 0.9, where 1 is the maximum; inactive = score below 0.9.

Assay [1] in a line: ATG_CRE_CIS: Attagene CIS-FACTORIAL HepG2 Assay for human cAMP Responsive Element (CRE) binding protein 3 (AID 2282926). The conditions noted are these: HepG2 CRE cis-reporter, Attagene multiplexed mRNA; actives raise or lower the signal. Put shortly: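 Human liver HepG2, transient MRTU transfection, 24 h compound exposure. Total RNA → oligo(dT) RT → PCR → 6-FAM primer extension → HpaI cut → CE. Activity called both directions vs DMSO.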

Assay [2] has as its target CCAAT/enhancer-binding protein beta (Homo sapiens) (UniProt P17676). As to the kind of experiment: ATG_C_EBP_CIS: Attagene CIS-FACTORIAL HepG2 Assay for human CCAAT/Enhancer Binding Protein (C/EBP) beta (AID 2282927). Particulars: HepG2 Attagene cis-factorial transcription factor reporter; actives raise or lower the signal. In outline:
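Transiently transfected HepG2 (MRTU library, endogenous TF-driven promoters); 24 h dosing; total RNA → oligo(dT) RT → PCR → 6-FAM primer extension → HpaI digest → CE; fit bidirectionally vs DMSO.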

The nature of assay [3]: ATG_CMV_CIS: Attagene CIS-FACTORIAL HepG2 Assay for human CMV (Internal Marker) (AID 2282928).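 Also: endpoint acts as a background internal control marker rather than a target.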 The conditions noted are these: HepG2 CMV promoter reporter, transcription factor profiling; actives raise or lower the signal. In outline: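 Cell system: HepG2, transiently transfected multiple reporter units under cis promoters. Exposure: 24 h. Detection: RT-PCR, FAM labeling, HpaI digestion, capillary electrophoresis. Analysis: bidirectional, DMSO baseline.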

The nature of assay [4]: ATG_DR4_LXR_CIS: Attagene CIS-FACTORIAL HepG2 Assay for human Liver X Receptor (LXR), DR4 submotif (AID 2282929). The conditions noted are these: HepG2 Attagene DR4 cis-reporter, mRNA transcription; actives raise or lower the signal. In outline:
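Cells were transfected with multiple reporter transcription units, exposed to chemicals for 24 hours, then lysed for RNA. Reporter mRNA induction was measured by RT-PCR with capillary electrophoresis detection and fitted in both directions relative to DMSO.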

Assay [5] concerns the target Aryl hydrocarbon receptor (Homo sapiens) (UniProt P35869). Description: ATG_Ahr_CIS: Attagene CIS-FACTORIAL HepG2 Assay for human Aryl Hydrocarbon Receptor (Ahr) (AID 2282930). Particulars: HepG2 AhR cis-factorial reporter transcription; actives raise or lower the signal. In outline: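 Read-out: reporter mRNA quantified by RT-PCR with fluorescent primer extension and capillary electrophoresis. Human HepG2 liver cells carried transfected cis-promoter reporter units and were exposed to chemical for 24 h; gain or loss fitted relative to DMSO.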

Assay [6] is described as follows: ATG_AP_1_CIS: Attagene CIS-FACTORIAL HepG2 Assay for human Activator Protein 1 (AP-1) (AID 2282931). The conditions noted are these: HepG2 Attagene cis-factorial AP-1 reporter mRNA; actives raise or lower the signal. Put shortly:
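Endogenous transcription-factor activity in human HepG2 liver cells is read through a cis-promoter reporter transcript, sampled 24 h after dosing. Detection uses RT-PCR with capillary electrophoresis; values come from bidirectional fitting relative to DMSO.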

Assay [7] is described as follows: ATG_AP_2_CIS: Attagene CIS-FACTORIAL HepG2 Assay for human Activator Protein 2 (AP-2) (AID 2282932). Particulars: HepG2 AP-2 cis-reporter, Attagene transcription factor profiling; actives raise or lower the signal. Put shortly:
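Multiplexed mRNA reporter assay in HepG2: cis-regulated units report endogenous factor activity after 24 h treatment. Fluorescence from capillary electrophoresis of RT-PCR products gives the signal, with DMSO as baseline.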

A short description of assay [8]: ATG_BRE_CIS: Attagene CIS-FACTORIAL HepG2 Assay for human Bone Morphogenetic Protein (BMP) Response Element (BRE) (AID 2282933). The conditions noted are these: HepG2 BMP response element reporter, Attagene transcription factor profiling; actives raise or lower the signal. Put shortly: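 HepG2 cells transiently transfected with CIS reporter units (endogenous TF activity, BMP response element), dosed 24 h. Reporter mRNA quantified by RT-PCR, fluorescent labelling and capillary electrophoresis; bidirectional fit vs DMSO baseline.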

For assay [9], the target named is Transcription factor E2F1 (Homo sapiens) (UniProt Q01094). Description: ATG_E2F_CIS: Attagene CIS-FACTORIAL HepG2 Assay for human E2F Transcription Factor 1 (AID 2282935). Particulars: HepG2 Attagene cis-reporter, E2F reporter RNA transcripts; actives raise or lower the signal. Put shortly: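 Measures reporter transcript levels via RT-PCR with capillary electrophoresis detection in HepG2 cells harboring cis-regulated reporter units; 24 h post-dose; bidirectional curve fitting with DMSO as baseline.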
Transcription factor E2F1 (Homo sapiens), sequence (Q01094 whole entry, looked up): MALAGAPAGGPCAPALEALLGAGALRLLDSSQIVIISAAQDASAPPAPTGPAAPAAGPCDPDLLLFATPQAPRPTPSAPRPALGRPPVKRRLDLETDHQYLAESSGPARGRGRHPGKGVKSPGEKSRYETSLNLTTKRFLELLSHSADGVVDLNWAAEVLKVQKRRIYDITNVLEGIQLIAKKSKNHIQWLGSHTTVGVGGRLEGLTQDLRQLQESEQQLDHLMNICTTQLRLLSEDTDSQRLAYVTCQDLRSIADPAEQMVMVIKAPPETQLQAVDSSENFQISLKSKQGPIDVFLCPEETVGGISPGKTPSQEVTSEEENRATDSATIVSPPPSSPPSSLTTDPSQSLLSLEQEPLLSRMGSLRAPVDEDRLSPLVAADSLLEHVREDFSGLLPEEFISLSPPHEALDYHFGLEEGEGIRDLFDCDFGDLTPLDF

CCAAT/enhancer-binding protein beta (Homo sapiens), sequence (P17676 whole entry, looked up): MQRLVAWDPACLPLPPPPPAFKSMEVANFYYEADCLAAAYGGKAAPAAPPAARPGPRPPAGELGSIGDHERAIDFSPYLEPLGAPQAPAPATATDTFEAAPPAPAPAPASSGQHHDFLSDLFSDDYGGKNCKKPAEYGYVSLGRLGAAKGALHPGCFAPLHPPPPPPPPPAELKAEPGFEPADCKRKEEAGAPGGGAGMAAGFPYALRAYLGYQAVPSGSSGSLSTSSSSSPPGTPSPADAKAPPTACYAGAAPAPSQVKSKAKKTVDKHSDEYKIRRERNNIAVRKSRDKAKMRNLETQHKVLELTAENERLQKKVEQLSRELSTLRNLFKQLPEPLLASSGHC
Aryl hydrocarbon receptor (Homo sapiens), sequence (P35869 whole entry, looked up): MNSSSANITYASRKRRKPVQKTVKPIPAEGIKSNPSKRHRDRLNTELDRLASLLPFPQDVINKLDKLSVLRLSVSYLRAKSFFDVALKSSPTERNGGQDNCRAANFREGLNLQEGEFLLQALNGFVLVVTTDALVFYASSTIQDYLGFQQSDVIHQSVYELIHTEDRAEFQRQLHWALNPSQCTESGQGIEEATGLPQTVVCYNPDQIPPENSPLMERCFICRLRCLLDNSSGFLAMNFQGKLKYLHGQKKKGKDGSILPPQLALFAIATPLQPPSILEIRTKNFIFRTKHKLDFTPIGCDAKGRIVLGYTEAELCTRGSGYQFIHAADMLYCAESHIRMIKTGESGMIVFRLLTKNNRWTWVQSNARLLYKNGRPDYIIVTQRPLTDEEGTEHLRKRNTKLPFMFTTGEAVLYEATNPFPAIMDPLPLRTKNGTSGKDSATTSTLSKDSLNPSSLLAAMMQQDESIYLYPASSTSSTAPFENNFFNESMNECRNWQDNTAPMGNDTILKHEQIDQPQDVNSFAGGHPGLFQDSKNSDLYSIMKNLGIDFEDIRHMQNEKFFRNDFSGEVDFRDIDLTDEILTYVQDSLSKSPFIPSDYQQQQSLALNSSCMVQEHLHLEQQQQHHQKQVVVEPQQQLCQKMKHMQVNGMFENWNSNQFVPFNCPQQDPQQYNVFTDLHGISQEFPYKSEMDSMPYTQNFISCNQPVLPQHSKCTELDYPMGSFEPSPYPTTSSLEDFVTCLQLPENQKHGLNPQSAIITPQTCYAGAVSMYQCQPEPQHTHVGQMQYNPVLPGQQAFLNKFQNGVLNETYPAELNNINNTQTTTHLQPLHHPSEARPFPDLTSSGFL

For the compound `OCC(CO)(CO)COCC(CO)(CO)CO`, the outcome in [1], in assay [2], in [3], in [4], in [5] and in assay [6] was inactive. Besides, the compound was called inactive in assay [7], in assay [8] and in assay [9].

Turning to `OC[C@H]1O[C@H](O[C@]2(CCl)O[C@H](CCl)[C@@H](O)[C@@H]2O)[C@H](O)[C@@H](O)[C@H]1Cl`, the call in [1], in assay [2], in assay [3], in assay [4], in [5] and in [6] was inactive. The compound was classed as inactive in assay [7], in assay [8] and in [9].

As to `Cc1c(Cl)c(=O)oc2cc(O)ccc12`, the call in [1], in assay [4], in [5], in [6], in [7] and in [8] was inactive. Further, the compound was called inactive in [9]. Moreover, the AC50 in assay [2] is 129 µM (active); in [3] it was 63 µM (active).

Regarding `CC1(C)[C@H](C(=O)OCc2cccc(Oc3ccccc3)c2)[C@@H]1C=C(Cl)Cl`, the compound was classed as inactive in [1], in [2], in assay [3], in assay [4], in assay [5] and in assay [6]. For the same compound, the call in assay [7], in assay [8] and in [9] was inactive.

With `COc1ccc(OC)c(OC)c1`, the result in [1], in assay [2], in assay [3], in assay [4], in assay [5] and in [6] was inactive. The compound was classed as inactive in assay [7], in assay [8] and in [9].

In the case of `C=C(C)C(=O)O`, the compound was called inactive in assay [1], in assay [2], in [3], in assay [4], in assay [5] and in assay [6]. For the same compound, the compound was called inactive in assay [7], in assay [8] and in [9].

For the compound `CC1CCC(C(C)(C)O)CC1` (stereo unspecified), the compound was called inactive in [1], in [2], in assay [3], in [4], in [5] and in assay [6]. The outcome in assay [7], in assay [8] and in [9] was inactive.

Consider `CCC(C(=O)NC(N)=O)c1ccccc1` (stereo unspecified), for which the compound was called inactive in assay [1], in assay [2], in [3], in assay [4], in assay [5] and in assay [6]. The result in assay [7], in assay [8] and in assay [9] was inactive.

Take `CC(=O)Nc1ccccc1O`: the compound was classed as inactive in assay [1], in [2], in assay [3], in [4], in [6] and in [7]. Besides, the outcome in assay [8] and in [9] was inactive. In [5], the concentration at half-maximal activity (AC50) is 20.7 µM (active).

As for `O=Cc1ccc(Cl)c([N+](=O)[O-])c1`, the AC50 was 129 µM (active) in assay [1]; 168 µM (active) in assay [3]; 48.4 µM (active) in [4]; 25.8 µM (active) in [6]; 131 µM (active) in [8]. Further, the result in assay [2], in assay [5], in assay [7] and in assay [9] was inactive.

For the compound `Clc1ccc(Cl)c(Cl)c1Cl`, the call in assay [1], in assay [2], in assay [3], in assay [4], in assay [6] and in assay [7] was inactive. In addition, the outcome in assay [8] and in [9] was inactive. In assay [5], the AC50 was 31.7 µM (active).

As to `O=Nc1ccc(Nc2ccccc2)cc1`, the compound was classed as inactive in [1], in [6], in [7], in assay [8] and in assay [9]. For the same compound, the AC50 is 8.78 µM (active) in [2], 8.52 µM (active) in [3], 25.3 µM (active) in [4] and 33.4 µM (active) in assay [5].

As to `CCC(=O)OCc1ccccc1`, the compound was called inactive in [1], in assay [2], in [3], in [4], in [5] and in assay [6]. The result in assay [7], in assay [8] and in assay [9] was inactive.

For `O=C(O)CCCCCCCCCCC(=O)O`, the outcome in assay [1], in assay [2], in assay [3], in [4], in assay [5] and in assay [6] was inactive. Also, the outcome in assay [7], in assay [8] and in assay [9] was inactive.

For the compound `CCCCCC(=O)OCCc1ccccc1`, the compound was classed as inactive in assay [1], in assay [2], in assay [3], in [4], in assay [5] and in assay [6]. Besides, the call in assay [7], in [8] and in [9] was inactive.

With `Cc1ccc(Nc2ccc(O)c3c2C(=O)c2ccccc2C3=O)cc1`, the compound was classed as inactive in [1], in [2], in [3], in assay [4], in assay [5] and in [6]. Moreover, the result in assay [7], in assay [8] and in assay [9] was inactive.

Turning to `NCCOCCO`, the result in assay [1], in assay [2], in assay [3], in [4], in assay [5] and in assay [6] was inactive. For the same compound, the call in [7], in [8] and in assay [9] was inactive.

Regarding `Clc1cccc(Cl)n1`, the result in assay [1], in assay [2], in [3], in [4], in assay [5] and in [6] was inactive. The outcome in assay [7] and in assay [9] was inactive.

By AC50 is commonly meant the concentration giving half of the maximal activity seen.

These data come from PubChem BioAssay (EPA / NIEHS).
